Results from PubChem BioAssay (EPA / NIEHS).
Values joined by “and” are separate entries in the source; they are usually repeats but may differ in a detail not shown here. Equal entries are not always repeated. Results filed as inconclusive are left out. Where a structure was tested more than once in an assay, its records may differ in their call. Active and inactive are the calls of the source. How the source made its calls, unless noted: active means hit-call score of the fitted dose curve at least 0.9, where 1 is the maximum; inconclusive means response in the unintended direction; inactive means score below 0.9.

How the values were obtained:
[1] = ATG_PBREM_CIS: Attagene CIS-FACTORIAL HepG2 Assay for human Phenobarbital-responsive Enhancer Module (PBREM) (AID 2282955; active means hit-call score of the fitted dose curve at least 0.9, where 1 is the maximum; inactive means score below 0.9); settings: HepG2 PBREM cis-reporter, Attagene multiplexed transcription; actives raise or lower the signal
How it was run: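 Endogenous transcription factors in human liver HepG2 cells drive a PBREM cis-element reporter, whose transcript level after 24 h treatment is quantified by RT-PCR with capillary electrophoresis; activity fitted in both directions against DMSO.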

[2] = ATG_TCF_b_cat_CIS: Attagene CIS-FACTORIAL HepG2 Assay for human T-Cell-Factor with beta-catenin (TCF/b-cat) (AID 2282965; active means hit-call score of the fitted dose curve at least 0.9, where 1 is the maximum; inactive means score below 0.9); settings: HepG2 TCF/beta-catenin cis-reporter transcription, actives raise or lower the signal
How it was run: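 Endogenous TCF/LEF activity read as reporter transcript level via RT-PCR and capillary electrophoresis fluorescence in transfected HepG2, 24 h exposure; gain or loss of signal fitted against DMSO controls.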

[3] = ATG_GAL4_TRANS: Attagene TRANS-FACTORIAL HepG2 Assay for GAL4 (Internal Marker) (AID 2282976); settings: HepG2 Attagene TRANS GAL4 internal marker reporter
How it was run: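 RT-PCR/capillary electrophoresis readout of reporter mRNA. HepG2, transient MRTU transfection (GAL4-UAS reporters), 24 h compound exposure. Background-control endpoint, positive direction vs DMSO baseline.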

[4] = target: Hepatocyte nuclear factor 4-alpha (Homo sapiens) (UniProt P41235); test: ATG_HNF4a_TRANS: Attagene TRANS-FACTORIAL HepG2 Assay for human Hepatocyte Nuclear Factor 4 alpha (HNF4a) (AID 2282982); settings: HepG2 HNF4a transactivation reporter, mRNA readout
How it was run: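 Multiplexed reporter assay: transfected HepG2, 24 h exposure, total RNA → oligo(dT) RT → PCR → 6-FAM extension → HpaI digest → CE fluorescence. DMSO = negative control.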

[5] = ATG_M_32_TRANS: Attagene TRANS-FACTORIAL HepG2 Assay for M32 Transcription Factor (Internal Marker) (AID 2282984); settings: HepG2 Attagene TRANS M32 internal marker reporter
How it was run: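 Cell-based TRANS-format assay in HepG2: exogenous chimeric GAL4 reporter units transiently expressed, compounds applied 24 h. Reporter mRNA detected by RT-PCR plus capillary electrophoresis; this readout is an internal background marker.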

[6] = target: Transcriptional activator Myb (Homo sapiens) (UniProt P10242); test: ATG_Myb_CIS: Attagene CIS-FACTORIAL HepG2 Assay for human Myeloblastosis (Myb) Proto-Oncogene Transcription Factor (AID 2282986; active means hit-call score of the fitted dose curve at least 0.9, where 1 is the maximum; inactive means score below 0.9); settings: HepG2 Attagene CIS-FACTORIAL Myb reporter transcription; actives raise or lower the signal
How it was run: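 Reporter transcript levels, quantified by fluorescent RT-PCR and capillary electrophoresis, serve as the read-out. Transfected HepG2 cells carrying cis-promoter reporter units are dosed for 24 hours, and curves are fitted bidirectionally against DMSO controls.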

[7] = target: Nuclear respiratory factor 1 (Homo sapiens) (UniProt Q16656); test: ATG_NRF1_CIS: Attagene CIS-FACTORIAL HepG2 Assay for human Nuclear Respiratory Factor 1 (NRF1) Orphan Gene (AID 2282987; active means hit-call score of the fitted dose curve at least 0.9, where 1 is the maximum; inactive means score below 0.9); settings: HepG2 NRF1 cis-element reporter, Attagene multiplex; actives raise or lower the signal
How it was run: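 Multiplexed cis-reporter assay, HepG2 cells, 24 h treatment. Total RNA → oligo(dT) RT → PCR with reporter-specific primers → 6-FAM primer extension → HpaI cut → CE. Bidirectional fit vs DMSO.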

[8] = ATG_NF_kB_CIS: Attagene CIS-FACTORIAL HepG2 Assay for human Nuclear Factor Kappa B (NF-kB) (AID 2282991; active means hit-call score of the fitted dose curve at least 0.9, where 1 is the maximum; inactive means score below 0.9); settings: HepG2 Attagene cis-factorial NF-kB reporter mRNA; actives raise or lower the signal
How it was run: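 Transient MRTU transfection of human HepG2 liver cells → 24 h chemical exposure → total RNA, oligo(dT) RT → PCR, 6-FAM primer extension, HpaI digest 2 h 37 C → CE fragment analysis. Bidirectional fitting, DMSO negative control.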

[9] = ATG_Oct_MLP_CIS: Attagene CIS-FACTORIAL HepG2 Assay for human Octamer-Binding Transcription Factor (Oct) (AID 2282993; active means hit-call score of the fitted dose curve at least 0.9, where 1 is the maximum; inactive means score below 0.9); settings: HepG2 Attagene cis-factorial Oct reporter, mRNA; actives raise or lower the signal
How it was run: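 HepG2, transient MRTU transfection, cis promoter elements; 24 h dosing; RT-PCR/CE fluorescence read-out of reporter mRNA; fit both directions vs DMSO.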

[10] = target: human Retinoid X Receptor beta (RXRb), RXRB (gene 6257) (UniProt P28702); test: ATG_RXRb_TRANS: Attagene TRANS-FACTORIAL HepG2 Assay for human Retinoid X Receptor beta (RXRb) (AID 2283013)
How it was run: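 After a 24 h incubation with test chemical, transfected HepG2 cells carrying NR-Gal4 fusions and GAL4-UAS reporter transcription units yield RNA whose reporter cDNA is FAM-labelled, HpaI-cut and sized by capillary electrophoresis; increases over DMSO are scored.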

[11] = TOX21_p53_BLA_p2_viability: Viability Assessment in the Tox21 HCT-116 p53 Agonism Beta-lactamase Assay, Phase 2 (AID 2283591);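 further: actives lower the ATP signal meaning cytotoxicity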
How it was run: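 Cytotoxicity readout: CellTiter-Glo ATP luminescence, 30 min at room temperature, after the beta-lactamase read. Cells were HCT116 exposed 16 h at 37C to compounds pin-transferred at 217-fold dilution from DMSO stocks.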

[12] = target: Cellular tumor antigen p53 (Homo sapiens) (UniProt P04637); test: TOX21_p53_BLA_p2_ratio: Tox21 HCT-116 p53 Agonism Beta-lactamase Assay, Ratio, Phase 2 (AID 2283592)
How it was run: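 Readout: blue/green (460/530 nm) FRET emission ratio after 2 h CCF4-AM loading at room temperature, excitation 405 nm. HCT116 p53 bla cells, 16 h compound exposure at 37C, 5% CO2; agonist direction fitted against DMSO baseline.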

[13] = target: Cellular tumor antigen p53 (Homo sapiens) (UniProt P04637); test: TOX21_p53_BLA_p3_ratio: Tox21 HCT-116 p53 Agonism Beta-lactamase Assay, Ratio, Phase 3 (AID 2283596)
How it was run: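 Cells were seeded at 4000/well, rested 5 h at 37C, then dosed with DMSO compound solutions (217-fold dilution) for 16 h. CCF4-AM substrate was loaded for 2 h at room temperature, and the 460/530 nm emission ratio was fitted for gain of signal versus DMSO.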

[14] = target: Cellular tumor antigen p53 (Homo sapiens) (UniProt P04637); test: TOX21_p53_BLA_p5_ratio: Tox21 HCT-116 p53 Agonism Beta-lactamase Assay, Ratio, Phase 5 (AID 2283599)
How it was run: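 Beta-lactamase reporter ratio (blue 460 nm over green 530 nm, 405 nm excitation) after 2 h CCF4-AM loading, in HCT-116 cells exposed 16 h at 37 C to compounds pinned at 217-fold dilution. Increases relative to DMSO baseline scored.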

[15] = TOX21_p53_BLA_p5_viability: Viability Assessment in the Tox21 HCT-116 p53 Agonism Beta-lactamase Assay, Phase 5 (AID 2283600)
How it was run: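 ATP luminescence (CellTiter-Glo, 30 min, RT) served as the viability read-out, with loss of signal indicating cytotoxicity. Compounds in DMSO were pinned at a 217-fold dilution onto 4000 cells/well and incubated 16 h, 37C.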

[16] = target: Cellular tumor antigen p53 (Homo sapiens) (UniProt P04637); test: TOX21_p53_BLA_p4_ratio: Tox21 HCT-116 p53 Agonism Beta-lactamase Assay, Ratio, Phase 4 (AID 2283601)
How it was run: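 Signal is the blue/green (460nm/530nm) ratio of cleaved versus uncleaved CCF4-AM substrate, read after 2 h substrate loading. Cells were HCT116 carrying the p53-responsive beta-lactamase reporter, dosed 16 h at 37C, 5% CO2; CellTiter-Glo measured in parallel.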

[17] = target: Retinoic acid receptor alpha (Homo sapiens) (UniProt P10276); test: ATG_DR5_RAR_CIS: Attagene CIS-FACTORIAL HepG2 Assay for human Retinoic Acid Receptor Alpha (RARE), DR5 submotif (AID 2282934; active means hit-call score of the fitted dose curve at least 0.9, where 1 is the maximum; inactive means score below 0.9); settings: HepG2 Attagene cis-factorial RARE DR5 reporter, mRNA; actives raise or lower the signal
How it was run: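 Reporter transcripts from a DR5-regulated unit, measured via RT-PCR plus capillary electrophoresis, reflect endogenous RAR activity in transiently transfected human HepG2 liver cells. Exposure lasted 24 h; gain or loss of signal scored against DMSO.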

[18] = ATG_GLI_CIS: Attagene CIS-FACTORIAL HepG2 Assay for human Zinc Finger Protein GLI1 (AID 2282945; active means hit-call score of the fitted dose curve at least 0.9, where 1 is the maximum; inactive means score below 0.9); settings: HepG2, Attagene cis-factorial reporter mRNA, GLI element; actives raise or lower the signal
How it was run: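 Bidirectional curve fits relative to DMSO, using reporter mRNA levels from RT-PCR plus capillary electrophoresis. Cells were HepG2 transiently carrying cis-regulated reporter constructs, harvested 24 h after dosing.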

[19] = ATG_GRE_CIS: Attagene CIS-FACTORIAL HepG2 Assay for human Glucocorticoid Response Elements (GRE) (AID 2282947; active means hit-call score of the fitted dose curve at least 0.9, where 1 is the maximum; inactive means score below 0.9); settings: HepG2 GRE cis-reporter, Attagene multiplex mRNA; actives raise or lower the signal
How it was run: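 Multiplexed cis-reporter mRNA induction, HepG2, 24 h post-dose. RT-PCR, FAM-labelled, HpaI-digested amplicons by CE. Bidirectional fit vs DMSO.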

[20] = target: X-box-binding protein 1 (Homo sapiens) (UniProt P17861); test: ATG_Xbp1_CIS: Attagene CIS-FACTORIAL HepG2 Assay for human X-box Binding Protein 1 (XBP1) (AID 2282972; active means hit-call score of the fitted dose curve at least 0.9, where 1 is the maximum; inactive means score below 0.9); settings: HepG2 XBP1 cis-element reporter, Attagene multiplex; actives raise or lower the signal
How it was run: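 Reporter transcripts were quantified by RT-PCR with fluorescent primer extension and capillary electrophoresis after 24 h chemical exposure. Cells: transiently transfected HepG2 carrying cis-regulated reporter constructs; data fitted bidirectionally relative to DMSO.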

Measured: AC50

Sequence of X-box-binding protein 1 (Homo sapiens) (P17861 whole entry, looked up): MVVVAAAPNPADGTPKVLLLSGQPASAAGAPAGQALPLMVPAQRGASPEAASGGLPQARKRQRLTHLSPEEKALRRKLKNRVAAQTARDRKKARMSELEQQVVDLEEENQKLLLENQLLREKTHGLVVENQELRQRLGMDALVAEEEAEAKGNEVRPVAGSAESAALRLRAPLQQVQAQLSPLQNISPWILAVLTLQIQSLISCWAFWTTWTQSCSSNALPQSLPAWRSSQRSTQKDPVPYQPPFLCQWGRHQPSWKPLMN
Sequence of human Retinoid X Receptor beta (RXRb), RXRB (gene 6257) (P28702 whole entry, looked up, the tested form may be a part): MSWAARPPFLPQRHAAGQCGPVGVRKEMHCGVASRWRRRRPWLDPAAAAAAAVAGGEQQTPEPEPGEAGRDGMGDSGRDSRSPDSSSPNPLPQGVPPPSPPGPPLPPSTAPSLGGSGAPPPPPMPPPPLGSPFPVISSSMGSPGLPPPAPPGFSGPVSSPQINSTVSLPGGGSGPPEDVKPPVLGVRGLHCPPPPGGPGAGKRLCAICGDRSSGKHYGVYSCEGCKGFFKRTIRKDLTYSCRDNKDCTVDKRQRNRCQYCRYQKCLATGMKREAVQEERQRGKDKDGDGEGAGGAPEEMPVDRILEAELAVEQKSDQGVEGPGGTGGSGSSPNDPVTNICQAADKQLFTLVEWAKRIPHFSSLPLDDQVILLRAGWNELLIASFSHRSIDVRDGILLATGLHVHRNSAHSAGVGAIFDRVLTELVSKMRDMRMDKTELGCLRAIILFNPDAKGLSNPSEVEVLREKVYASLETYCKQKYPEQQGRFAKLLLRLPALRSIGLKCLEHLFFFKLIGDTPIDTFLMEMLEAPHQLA
Sequence of Nuclear respiratory factor 1 (Homo sapiens) (Q16656 whole entry, looked up): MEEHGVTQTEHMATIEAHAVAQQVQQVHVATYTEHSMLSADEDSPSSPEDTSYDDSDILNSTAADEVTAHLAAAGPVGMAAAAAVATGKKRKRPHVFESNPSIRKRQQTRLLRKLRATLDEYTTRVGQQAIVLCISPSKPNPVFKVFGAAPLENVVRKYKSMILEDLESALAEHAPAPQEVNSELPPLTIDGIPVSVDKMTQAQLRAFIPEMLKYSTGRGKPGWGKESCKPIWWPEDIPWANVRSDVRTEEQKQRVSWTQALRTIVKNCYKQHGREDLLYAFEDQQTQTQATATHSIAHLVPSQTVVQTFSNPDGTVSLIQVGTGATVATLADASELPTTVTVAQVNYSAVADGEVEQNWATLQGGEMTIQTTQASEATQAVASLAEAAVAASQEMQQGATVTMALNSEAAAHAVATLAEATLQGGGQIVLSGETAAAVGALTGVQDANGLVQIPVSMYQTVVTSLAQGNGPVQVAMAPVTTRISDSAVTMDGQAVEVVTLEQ
Sequence of Cellular tumor antigen p53 (Homo sapiens) (P04637 whole entry, looked up): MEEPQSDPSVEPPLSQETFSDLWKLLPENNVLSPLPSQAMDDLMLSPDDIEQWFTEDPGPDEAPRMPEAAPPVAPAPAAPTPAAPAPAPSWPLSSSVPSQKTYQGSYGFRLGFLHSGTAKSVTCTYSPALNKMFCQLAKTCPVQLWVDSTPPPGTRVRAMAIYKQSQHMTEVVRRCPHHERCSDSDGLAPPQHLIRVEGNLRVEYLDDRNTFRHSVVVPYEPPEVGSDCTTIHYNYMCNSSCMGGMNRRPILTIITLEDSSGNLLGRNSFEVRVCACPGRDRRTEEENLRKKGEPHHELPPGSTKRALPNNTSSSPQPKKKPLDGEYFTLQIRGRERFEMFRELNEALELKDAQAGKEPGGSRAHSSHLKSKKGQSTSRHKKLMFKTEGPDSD
Sequence of Hepatocyte nuclear factor 4-alpha (Homo sapiens) (P41235 whole entry, looked up): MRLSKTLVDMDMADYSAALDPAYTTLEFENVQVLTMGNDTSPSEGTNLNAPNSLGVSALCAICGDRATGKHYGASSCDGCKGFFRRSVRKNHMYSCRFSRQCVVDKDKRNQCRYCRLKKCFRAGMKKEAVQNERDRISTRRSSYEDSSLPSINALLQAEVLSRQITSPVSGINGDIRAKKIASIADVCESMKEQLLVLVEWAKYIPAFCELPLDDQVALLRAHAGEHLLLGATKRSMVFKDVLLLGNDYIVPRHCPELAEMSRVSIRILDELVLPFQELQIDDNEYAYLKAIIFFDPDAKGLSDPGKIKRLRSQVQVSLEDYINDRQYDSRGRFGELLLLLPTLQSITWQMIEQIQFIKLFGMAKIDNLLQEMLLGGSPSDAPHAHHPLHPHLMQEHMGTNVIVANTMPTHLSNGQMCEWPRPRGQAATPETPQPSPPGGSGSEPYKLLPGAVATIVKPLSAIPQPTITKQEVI
Sequence of Retinoic acid receptor alpha (Homo sapiens) (P10276 whole entry, looked up): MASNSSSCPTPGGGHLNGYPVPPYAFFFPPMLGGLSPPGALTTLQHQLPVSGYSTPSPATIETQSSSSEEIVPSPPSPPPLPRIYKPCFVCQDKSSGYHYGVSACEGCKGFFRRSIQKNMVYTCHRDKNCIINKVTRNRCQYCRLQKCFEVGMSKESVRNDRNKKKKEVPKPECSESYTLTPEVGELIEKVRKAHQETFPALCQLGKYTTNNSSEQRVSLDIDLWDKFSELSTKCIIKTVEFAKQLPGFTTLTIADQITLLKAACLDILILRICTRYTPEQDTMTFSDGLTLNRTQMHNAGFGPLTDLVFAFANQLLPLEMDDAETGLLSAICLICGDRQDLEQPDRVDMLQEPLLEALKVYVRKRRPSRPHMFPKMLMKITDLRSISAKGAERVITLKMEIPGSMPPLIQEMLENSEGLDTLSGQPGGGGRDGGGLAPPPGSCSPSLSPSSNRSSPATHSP
Sequence of Transcriptional activator Myb (Homo sapiens) (P10242 whole entry, looked up): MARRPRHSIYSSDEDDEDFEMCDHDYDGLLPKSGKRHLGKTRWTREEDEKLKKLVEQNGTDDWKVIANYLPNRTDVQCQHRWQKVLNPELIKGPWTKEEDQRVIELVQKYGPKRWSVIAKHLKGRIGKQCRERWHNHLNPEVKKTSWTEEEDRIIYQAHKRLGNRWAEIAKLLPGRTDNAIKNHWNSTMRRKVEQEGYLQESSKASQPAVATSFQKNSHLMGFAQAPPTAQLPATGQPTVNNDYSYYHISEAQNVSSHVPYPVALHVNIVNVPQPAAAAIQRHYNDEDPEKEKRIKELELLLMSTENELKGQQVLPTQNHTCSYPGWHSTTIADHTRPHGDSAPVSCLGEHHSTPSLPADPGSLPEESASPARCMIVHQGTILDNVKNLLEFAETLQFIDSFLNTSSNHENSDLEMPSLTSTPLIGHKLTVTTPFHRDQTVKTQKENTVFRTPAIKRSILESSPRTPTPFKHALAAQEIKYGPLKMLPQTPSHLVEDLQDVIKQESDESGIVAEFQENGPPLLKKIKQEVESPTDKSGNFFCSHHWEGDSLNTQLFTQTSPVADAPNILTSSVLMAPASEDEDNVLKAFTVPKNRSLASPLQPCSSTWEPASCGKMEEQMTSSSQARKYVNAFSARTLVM

CN(C)c1ccc(C(c2ccccc2)c2ccc(N(C)C)cc2)cc1
not listed: [17] | [18] | [19] | [20]
inactive: all other assays above

[O-][n+]1ccc(Cl)cc1
inactive: [17] | [18] | [19] | [1] | [2] | [3] | [4] | [7] | [8] | [10] | [12]

CCCCCCC1CCCC(=O)O1 (centres undefined)
not listed: [8] | [10] | [13] | [18] | [20]
inactive: all other assays above

CC/C=C\CCO
not listed: [1] | [3] | [8] | [10] | [11] | [13] | [16] | [17]
inactive: all other assays above

CCC(C)(CCC(C)C)C(=O)O (centres undefined)
inactive: [17] | [2] | [20] | [4] | [5] | [6] | [7] | [8] | [9]

OCCN(CCO)c1cccc(Cl)c1
not listed: [5] | [6] | [9] | [15] | [17] | [19]
inactive: all other assays above

Cc1cccnc1
inactive: [18] | [1] | [2] | [3] | [5] | [7] | [8]
active: [6] 164 µM

CCCC[N+]1(C)CCCC1
inactive: [18] | [20] | [6] | [7] | [9]

OCCc1ccccn1
inactive: [19] | [1] | [20] | [4] | [7] | [9] | [11] | [12] | [13] | [15] | [16]

Clc1ccccn1
not listed: [1] | [7] | [10] | [11] | [13] | [16] | [18] | [19]
inactive: all other assays above

CCCc1c(OCCCCc2nn[nH]n2)ccc(C(C)=O)c1O
active: [10] 20.4 µM | [12] 73.1 µM and 19.2 µM | [13] 30.1 µM | [14] 26.6 µM | [16] 25.2 µM
inactive: [18] | [19] | [1] | [2] | [20] | [4] | [5] | [7] | [8] | [11] | [13] | [14] | [15] | [16]

CC1=C(CC(=O)O)c2cc(F)ccc2/C1=C\c1ccc(S(C)=O)cc1 (centres undefined)
active: [1] 26 µM
not listed: [3] | [4] | [6] | [7] | [12] | [13] | [16] | [17]
inactive: all other assays above

Cc1cc(C)c(S(=O)(=O)O)cc1N=Nc1cc(S(=O)(=O)O)c2ccccc2c1O
not listed: [8] | [14] | [17] | [19]
inactive: all other assays above

CCO[Si](CCCN)(OCC)OCC
not listed: [5] | [10] | [17] | [20]
inactive: all other assays above

COCCCN
not listed: [6] | [17]
inactive: all other assays above

CC1(C)S[C@@H]2[C@H](NC(=O)[C@H](N)c3ccccc3)C(=O)N2[C@H]1C(=O)O
not listed: [1] | [5] | [8] | [9] | [10] | [17]
inactive: all other assays above

CC/C=C\CCCCCO
not listed: [5] | [7] | [8] | [10] | [11] | [16] | [17] | [20]
inactive: all other assays above

CCCCCCCCCCC1CO1 (centres undefined)
active: [18] 159 µM
not listed: [4] | [7] | [9] | [11] | [14] | [15] | [17] | [19]
inactive: all other assays above

CC1=C(CC=O)C(C)(C)CCC1
not listed: [1] | [3] | [4] | [6] | [10] | [17] | [19]
inactive: all other assays above

COC(OC)C(C)c1ccccc1 (centres undefined)
not listed: [1] | [2] | [6]
inactive: all other assays above

C=CN1CCCCCC1=O
not listed: [1] | [4] | [5] | [8] | [9] | [15] | [17] | [18]
inactive: all other assays above
